# Data taken from PubChem BioAssay.
# Activity calls are given as the source filed them.
# Tests used:
# [1] = small molecules captured by biotinylated probe aFSTL3 – biochemical, small-molecule microarray, fluorescence 635/667, stem cell growth factor project, primary screen (AID 1064); conditions: higher = more signal;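 further: measures binding of the biotinylated anti-FSTL3 antibody to printed compounds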
# [2] = binders from COS7 lysate, DM2A8 probe, primary screen, torsin A project, cell lysate, small-molecule microarray, fluorescence 635/667 (AID 1065); conditions: higher = more signal, COS7 lysate expressing mutant human TOR1A
# [3] = small molecules captured by biotinylated probe aFGF2 – biochemical, small-molecule microarray, fluorescence 635/667, stem cell growth factor project, primary screen (AID 1067); conditions: higher = more signal;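 further: measures binding of biotinylated aFGF2 protein to printed compounds on slides; z-score merges feature fluorescence and signal-to-noise across triplicate slides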
# [4] = small molecules captured by biotinylated probe aFGF10 – biochemical, small-molecule microarray, fluorescence 635/667, stem cell growth factor project, primary screen (AID 1071); conditions: higher = more signal;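 further: score merges 667 nm spot intensity and signal to noise from triplicate slides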
# [5] = target: Neurogenic locus notch homolog protein 2 (Homo sapiens) (UniProt Q04721); test: small molecules binding Notch2 protein – biochemical, small-molecule microarray, 635 nm fluorescence, stem cell growth factors, primary screen (AID 1073); conditions: higher = more signal
# [6] = target: Pro-neuregulin-1, membrane-bound isoform (Homo sapiens) (UniProt Q02297); test: small molecules binding neuregulin-1 protein – biochemical, small-molecule microarray, fluorescence 635/667, psychiatric disease protein project, primary screen (AID 1075); conditions: NRG1 binding, 635 nm fluorescence, higher = more signal;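 further: score combines 667 nm spot fluorescence with signal to noise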
# [7] = system: Neuregulin-1 EGF-like domain; test: small molecules binding NRG1 EGF domain – biochemical, small-molecule microarray, 635 nm fluorescence, primary screen (AID 1081); conditions: higher = more signal;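 further: binding of the protein to compounds printed on small-molecule microarray slides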
# [8] = FRG1 expression reporter modulators in myotubes – cell-based, C2C12 myotubes, firefly/Renilla luciferase, luminescence, FRG1 inhibition for FSHD, primary screen (AID 1084); conditions: FRG1 promoter luciferase, higher = more signal, called active from +8 up or from −8 down
# [9] = small molecules captured by biotinylated probe aFST – biochemical, small-molecule microarray, fluorescence 635/667, stem cell growth factor project, primary screen (AID 1086); conditions: higher = more signal;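 further: score merges 667 nm fluorescence with signal-to-noise of each printed compound spot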
# [10] = binders of probe aHhip on microarray, primary screen, stem cell growth factor project, biochemical, small-molecule microarray, fluorescence 635/667 (AID 1087); conditions: higher = more signal;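 further: score merges spot fluorescence at 667nm with spot signal to noise ratio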
# [11] = system: PRMT1 (protein arginine N-methyltransferase 1); test: small molecules binding arginine methyltransferase PRMT1 – biochemical, small-molecule microarray, 635 nm fluorescence, primary screen (AID 1088); conditions: higher = more signal;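 further: binding of Prmt1 protein to compounds spotted on small-molecule microarray slides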
# [12] = growth effects on S. cerevisiae YJM789 – YJM789 clinical isolate, OD600, 24 h, basal, primary screen (AID 1089); conditions: higher = more signal, called active from +8 up or from −8 down;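 further: growth of clinical yeast isolate S. cerevisiae YJM 789 seeded 1000 cells per well; test concentration not given here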
# [13] = S. pombe growth modifiers, basal conditions – strain 972, OD600, 24 h, no modulator, primary screen (AID 1090);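 further: basal condition with compound alone and no growth modifier present; test concentration not given here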; conditions: S. pombe 972 growth, higher = more signal, called active from +8 up or from −8 down
# [14] = budding yeast growth modifiers under rapamycin – strain BY4716, OD600, 96 h, primary screen (AID 1091); further: test concentration not given here; conditions: S. cerevisiae BY4716 + rapamycin, higher = more signal, called active from +8 up or from −8 down
# [15] = target: Torsin-1A-interacting protein 2 (Homo sapiens) (UniProt Q8NFQ8); test: small molecules binding lysate-expressed LULL1 – cell lysate, human LULL1 lysate, 635/667 nm fluorescence, primary screen (AID 1092); conditions: small-molecule microarray, hLULL1 lysate binding, 635 nm fluorescence; higher = more signal;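 further: probe is lysate of COS7 cells overexpressing human LULL1; score merges per-feature 667 nm fluorescence with signal-to-noise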
# [16] = optical density change of DRC41 E. coli – strain DRC41, OD650, 24 h, E. coli filamentation project, primary screen (AID 1093);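 further: MC1000 strain lacking acrAB efflux and sulA so SOS filamentation is blocked; test concentration not given here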; conditions: E. coli DRC41 growth, higher = more signal, called active from +8 up or from −8 down
# [17] = probe aLefty2 binding to arrayed compounds – biochemical, biotinylated probe, 635/667 nm fluorescence, primary screen (AID 1094); conditions: small-molecule microarray, higher = more signal;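 further: score merges spot fluorescence near 667 nm with spot signal-to-noise ratio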
# [18] = system: Noggin (protein binding on small-molecule microarray); test: small molecules binding Noggin protein – biochemical, 635/667 nm fluorescence, primary screen (AID 1095); conditions: 635 nm fluorescence, higher = more signal;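 further: score merges 667 nm feature fluorescence with signal to noise over triplicate slides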
# [19] = target: Neurogenic locus notch homolog protein 3 (Homo sapiens) (UniProt Q9UM47); test: small molecules binding NOTCH3 protein – biochemical, 635/667 nm fluorescence, primary screen (AID 1096); conditions: small-molecule microarray, 635 nm fluorescence, higher = more signal
# [20] = probe aEGFR binding to arrayed compounds – biochemical, biotinylated probe, 635/667 nm fluorescence, primary screen (AID 1097); conditions: small-molecule microarray, higher = more signal;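 further: probe is a biotinylated anti-EGFR antibody binding compounds printed on slides; score combines fluorescence near 667 nm and signal to noise of each spot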
# Chain of Pro-neuregulin-1, membrane-bound isoform (Homo sapiens) (Q02297 whole entry, looked up, the tested form may be a part, canonical isoform): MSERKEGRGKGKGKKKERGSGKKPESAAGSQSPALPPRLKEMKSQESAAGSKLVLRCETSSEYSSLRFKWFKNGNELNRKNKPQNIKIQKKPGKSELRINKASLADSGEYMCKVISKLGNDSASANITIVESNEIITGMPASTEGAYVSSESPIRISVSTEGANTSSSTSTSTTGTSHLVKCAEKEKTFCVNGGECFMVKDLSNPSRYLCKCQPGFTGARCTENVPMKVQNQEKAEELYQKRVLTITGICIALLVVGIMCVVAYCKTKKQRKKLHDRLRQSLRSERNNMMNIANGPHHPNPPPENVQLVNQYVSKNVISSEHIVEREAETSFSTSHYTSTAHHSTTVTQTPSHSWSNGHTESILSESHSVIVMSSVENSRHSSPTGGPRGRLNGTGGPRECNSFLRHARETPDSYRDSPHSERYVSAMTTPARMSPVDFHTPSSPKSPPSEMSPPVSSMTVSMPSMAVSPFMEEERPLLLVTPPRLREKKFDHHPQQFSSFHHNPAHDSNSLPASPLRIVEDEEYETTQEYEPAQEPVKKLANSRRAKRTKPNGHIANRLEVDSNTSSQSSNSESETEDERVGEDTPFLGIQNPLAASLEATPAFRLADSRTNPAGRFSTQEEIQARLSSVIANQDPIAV
# Chain of Neurogenic locus notch homolog protein 3 (Homo sapiens) (Q9UM47 whole entry, looked up): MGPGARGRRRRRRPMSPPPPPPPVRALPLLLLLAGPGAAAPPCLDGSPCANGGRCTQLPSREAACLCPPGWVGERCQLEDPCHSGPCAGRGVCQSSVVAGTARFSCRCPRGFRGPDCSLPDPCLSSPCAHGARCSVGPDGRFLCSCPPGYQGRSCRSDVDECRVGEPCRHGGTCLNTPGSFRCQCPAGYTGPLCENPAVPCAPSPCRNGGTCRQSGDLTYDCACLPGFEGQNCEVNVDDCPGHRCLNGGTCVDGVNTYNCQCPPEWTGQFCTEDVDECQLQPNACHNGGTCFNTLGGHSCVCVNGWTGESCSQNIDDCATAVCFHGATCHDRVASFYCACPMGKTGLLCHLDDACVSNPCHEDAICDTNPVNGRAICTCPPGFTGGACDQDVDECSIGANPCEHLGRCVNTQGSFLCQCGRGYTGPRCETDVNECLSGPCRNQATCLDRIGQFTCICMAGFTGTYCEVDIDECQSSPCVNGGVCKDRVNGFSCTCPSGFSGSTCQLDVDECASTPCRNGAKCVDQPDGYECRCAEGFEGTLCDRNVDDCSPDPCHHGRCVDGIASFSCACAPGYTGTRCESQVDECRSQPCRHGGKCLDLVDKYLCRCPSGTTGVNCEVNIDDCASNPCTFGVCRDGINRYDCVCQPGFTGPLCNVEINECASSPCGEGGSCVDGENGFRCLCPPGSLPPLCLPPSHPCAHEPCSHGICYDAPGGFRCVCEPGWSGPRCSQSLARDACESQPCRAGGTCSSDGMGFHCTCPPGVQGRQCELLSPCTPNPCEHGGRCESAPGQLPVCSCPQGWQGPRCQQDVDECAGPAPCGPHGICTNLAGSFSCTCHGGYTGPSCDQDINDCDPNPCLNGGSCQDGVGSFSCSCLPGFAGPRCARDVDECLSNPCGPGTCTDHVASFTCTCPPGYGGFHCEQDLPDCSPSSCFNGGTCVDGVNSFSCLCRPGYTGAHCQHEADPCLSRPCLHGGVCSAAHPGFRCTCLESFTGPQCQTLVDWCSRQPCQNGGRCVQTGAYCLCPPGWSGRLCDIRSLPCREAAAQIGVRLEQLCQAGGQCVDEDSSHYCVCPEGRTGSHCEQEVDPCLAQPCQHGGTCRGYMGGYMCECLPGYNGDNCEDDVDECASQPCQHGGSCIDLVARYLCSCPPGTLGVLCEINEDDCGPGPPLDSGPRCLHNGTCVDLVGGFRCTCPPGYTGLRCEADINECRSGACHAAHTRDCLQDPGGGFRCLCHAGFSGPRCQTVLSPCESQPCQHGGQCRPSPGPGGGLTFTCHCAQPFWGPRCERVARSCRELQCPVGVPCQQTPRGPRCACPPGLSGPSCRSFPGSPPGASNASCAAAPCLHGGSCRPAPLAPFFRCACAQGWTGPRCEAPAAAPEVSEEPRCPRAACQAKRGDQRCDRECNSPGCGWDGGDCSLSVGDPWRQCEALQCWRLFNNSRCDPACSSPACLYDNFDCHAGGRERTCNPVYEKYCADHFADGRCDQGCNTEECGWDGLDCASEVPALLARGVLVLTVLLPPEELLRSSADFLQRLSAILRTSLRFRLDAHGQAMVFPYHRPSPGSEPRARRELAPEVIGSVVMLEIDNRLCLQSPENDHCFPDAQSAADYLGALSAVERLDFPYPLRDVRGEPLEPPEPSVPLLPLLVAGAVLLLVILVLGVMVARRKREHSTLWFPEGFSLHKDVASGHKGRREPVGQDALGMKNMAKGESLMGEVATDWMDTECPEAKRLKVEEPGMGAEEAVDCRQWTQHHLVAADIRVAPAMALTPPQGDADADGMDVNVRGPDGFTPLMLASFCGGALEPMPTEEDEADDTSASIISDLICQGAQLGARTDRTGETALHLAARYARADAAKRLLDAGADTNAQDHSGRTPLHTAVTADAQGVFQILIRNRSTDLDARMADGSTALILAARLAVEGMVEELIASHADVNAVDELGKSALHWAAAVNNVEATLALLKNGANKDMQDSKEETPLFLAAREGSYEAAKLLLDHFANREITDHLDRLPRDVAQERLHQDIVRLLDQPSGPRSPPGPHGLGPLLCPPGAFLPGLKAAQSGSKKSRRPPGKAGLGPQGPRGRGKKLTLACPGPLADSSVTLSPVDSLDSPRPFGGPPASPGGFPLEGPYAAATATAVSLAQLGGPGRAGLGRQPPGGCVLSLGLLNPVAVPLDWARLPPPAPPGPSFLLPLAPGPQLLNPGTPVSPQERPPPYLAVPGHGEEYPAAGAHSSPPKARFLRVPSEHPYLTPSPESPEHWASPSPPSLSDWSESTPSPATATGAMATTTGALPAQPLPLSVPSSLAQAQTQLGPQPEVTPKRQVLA
# Chain of Torsin-1A-interacting protein 2 (Homo sapiens) (Q8NFQ8 whole entry, looked up): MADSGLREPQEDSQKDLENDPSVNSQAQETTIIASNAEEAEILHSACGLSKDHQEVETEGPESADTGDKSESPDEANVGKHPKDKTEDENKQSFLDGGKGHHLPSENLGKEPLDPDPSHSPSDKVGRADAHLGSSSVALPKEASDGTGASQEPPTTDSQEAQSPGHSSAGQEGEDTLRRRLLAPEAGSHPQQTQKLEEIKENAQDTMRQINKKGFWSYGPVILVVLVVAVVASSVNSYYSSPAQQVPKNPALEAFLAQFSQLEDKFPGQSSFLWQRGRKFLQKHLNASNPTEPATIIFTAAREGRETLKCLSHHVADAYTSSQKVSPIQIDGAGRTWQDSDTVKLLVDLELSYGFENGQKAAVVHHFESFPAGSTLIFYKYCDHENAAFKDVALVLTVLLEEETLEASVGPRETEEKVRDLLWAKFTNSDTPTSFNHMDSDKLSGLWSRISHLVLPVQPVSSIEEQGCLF
Structure (SMILES),composite z-score [1],composite z-score [2],composite z-score [3],composite z-score [4],composite z-score [5],composite z-score [6],composite z-score [7],z-score [8],composite z-score [9],composite z-score [10],composite z-score [11],z-score [12],z-score [13],z-score [14],composite z-score [15],z-score [16],composite z-score [17],composite z-score [18],composite z-score [19],composite z-score [20]
O=C1C[C@@](C(=O)NCc2ccccc2)(c2ccc([N+](=O)[O-])cc2)[C@@H](c2ccc(CO)cc2I)N1C1CCCCC1,1.95,0.379,0.347,0.352,1.08,0.819,1.29,-0.524 (inactive),1.3,0.368,1.55,1.2 (inactive),0.856 (inactive),3.33 (inactive),2.38,1.04 (inactive),0.569,0.924,1.12,0.695
[N-]=[N+]=NCc1ccccc1C[C@@]1(C(=O)NCCN2CCOCC2)N=C(c2ccc(OCCCO)cc2)O[C@@H]1c1ccccc1CN=[N+]=[N-],-0.166,0.69,0.105,0.924,1.26,1.27,1.21,-2.25 (inactive),1.59,0.0053,1.56,-0.0759 (inactive),-0.67 (inactive),2.01 (inactive),2.84,1.24 (inactive),0.146,1.11,1.08,0.177
CO[C@H]1O[C@H](CO)[C@@H](OC(=O)Nc2ccc(C(F)(F)F)cc2)[C@H](OC(=O)Nc2ccccc2)[C@H]1OC(=O)Nc1ccccc1,0.113,0.745,0.233,1.15,1.58,1.72,1.3,2.74 (inactive),1.07,-0.105,1.53,0.719 (inactive),-0.304 (inactive),5.51 (inactive),3.14,-0.994 (inactive),0.158,0.896,1.04,0.172
CN1C(=O)C2C=CC(C(O)c3ccc(F)cc3)N(N3CCCCC3)C2C1=O (stereo not given),1.1,1.72,0.344,0.139,1.44,1.17,1.19,0.532 (inactive),0.713,0.0274,1.07,1.15 (inactive),1.27 (inactive),2.06 (inactive),2.78,-1.17 (inactive),0.682,-0.513,0.721,0.204
C=C(/C(=C/C[C@@H](OC(C)=O)c1ccccc1OCCO)c1cnc2ccccc2c1)C(C)C,-0.0572,1.23,-0.166,0.758,1.13,0.179,0.911,-0.698 (inactive),0.0287,-0.344,1.4,-0.37 (inactive),-1.11 (inactive),-0.449 (inactive),0.885,0.575 (inactive),-0.178,1.2,0.646,-0.0439
COC(=O)[C@@]1(Cc2ccccc2)[C@H]2c3cc(C(=O)N4CCCC4)n(Cc4ccc(OC(F)(F)F)cc4)c3C[C@H]2CN1C(=O)c1ccccc1,1.38,-0.277,0.337,0.42,1.72,1.62,1.18,0.705 (inactive),1.73,0.405,0.325,1.54 (inactive),1.5 (inactive),3.42 (inactive),3.29,-1.43 (inactive),0.961,0.0283,1.04,0.647
O=C1NC(=O)C2C1C=CC(C(O)c1ccc(-c3ccccc3)s1)N2Nc1ccccn1 (stereo not given),0.536,0.259,-0.0605,0.444,1.31,1.27,0.988,0.703 (inactive),0.781,-0.191,0.189,-0.3 (inactive),1.01 (inactive),0.499 (inactive),1.76,0.0076 (inactive),0.129,-0.0414,0.418,-0.0085
C=C(/C(=C/C[C@@H](OC(=O)c1ccncc1)c1cccc(OCCO)c1)c1cc(C(=O)OC)ccc1OC)C(C)C,-0.295,0.679,-0.0549,0.579,0.868,0.826,0.981,-1.61 (inactive),0.351,-0.0994,1.33,-0.117 (inactive),-1.22 (inactive),-0.35 (inactive),1.54,1.03 (inactive),0.0233,0.548,0.93,-0.0476
COC(=O)[C@@]1(Cc2ccc(F)cc2)[C@H]2c3cc(C(=O)N4CCCC4)n(Cc4ccccc4)c3C[C@H]2CN1C(=O)c1ccccc1,0.106,-0.663,0.0451,0.19,1.56,1.83,1.12,1.2 (inactive),1.23,0.0578,-0.101,-0.136 (inactive),1.31 (inactive),1.24 (inactive),3.22,0.21 (inactive),0.391,-0.486,0.783,0.0953
C[C@]12C(=O)N(CCCCCO)[C@@H]3C(=O)N(c4ccc(Cl)cc4)CC=CC31O[C@@H]1/C=C\CCCOC(=O)C12 (stereo not given in full),0.302,-1.54,-0.221,-1.14,-0.76,-0.254,0.655,0.803 (inactive),-0.733,-0.28,-1.37,-0.299 (inactive),-1.14 (inactive),-0.637 (inactive),-1.43,-1.25 (inactive),-0.0986,-0.757,-0.0346,-0.172
